Records with an inconclusive call do not appear. The source made the active and inactive calls. The calls were made as follows, unless noted: active = hit-call score of the fitted dose curve at least 0.9, where 1 is the maximum; inactive = score below 0.9.
Tests used:
[1] = molecular target: Paired box protein Pax-6 (Homo sapiens) (UniProt P26367); experiment: ATG_Pax6_CIS: Attagene CIS-FACTORIAL HepG2 Assay for human Paired Box 6 (PAX6) (AID 2282956); details: HepG2 CIS-FACTORIAL PAX6 reporter transcription, RNA readout; actives raise or lower the signal
Method in brief: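 Readout: reporter transcript fluorescence after RT-PCR and capillary electrophoresis. Cells: HepG2, transiently transfected with cis-regulated MRTUs. Exposure 24 h. Gain or loss of signal fitted bidirectionally relative to DMSO.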

[2] = ATG_PXRE_CIS: Attagene CIS-FACTORIAL HepG2 Assay for human Pregnane X Receptor Element (PXRE) (AID 2282957); details: HepG2 Attagene CIS-FACTORIAL PXRE reporter, mRNA; actives raise or lower the signal
Method in brief: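 Endogenous transcription factor activity in HepG2 was gauged through induction of reporter mRNA driven by a cis-regulating promoter element, sampled 24 h post-treatment. Activity was fitted in both directions against DMSO negative control.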

[3] = ATG_PPRE_CIS: Attagene CIS-FACTORIAL HepG2 Assay for human Peroxisome Proliferator-activated Response Element (PPRE) (AID 2282958); details: HepG2 PPRE cis-element reporter, Attagene transcription factor profiling; actives raise or lower the signal
Method in brief: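 HepG2 cells transiently transfected with multiplexed cis-element reporter units measure endogenous transcription factor activity. After 24 h compound exposure, reporter mRNA is quantified by RT-PCR, 6-FAM labeling, HpaI digestion and capillary electrophoresis; bidirectional fits are made against DMSO baseline.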

[4] = ATG_RORE_CIS: Attagene CIS-FACTORIAL HepG2 Assay for human RAR-related Orphan Receptor Element (RORE) (AID 2282959); details: HepG2 Attagene cis-factorial RORE reporter, mRNA; actives raise or lower the signal
Method in brief: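 HepG2 cells transiently transfected with multiple cis-element reporter transcription units, exposed to chemical for 24 h. Reporter mRNA quantified by RT-PCR, 6-FAM primer-extension labeling, HpaI digestion and capillary electrophoresis; bidirectional fit versus DMSO baseline.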

[5] = ATG_Sox_CIS: Attagene CIS-FACTORIAL HepG2 Assay for human SRY-box transcription factor (SOX) (AID 2282960); details: HepG2 Attagene cis-factorial SOX reporter, mRNA; actives raise or lower the signal
Method in brief: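 HepG2 cells transiently transfected with cis-element-driven multiple reporter transcription units, dosed 24 h; reporter mRNA measured by RT-PCR, FAM labelling, HpaI digestion and capillary electrophoresis. Bidirectional fit versus DMSO baseline.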

[6] = molecular target: Transcription factor Sp1 (Homo sapiens) (UniProt P08047); experiment: ATG_Sp1_CIS: Attagene CIS-FACTORIAL HepG2 Assay for human Specificity Protein 1 (Sp1) (AID 2282961); details: HepG2 Sp1 cis-reporter transcription, actives raise or lower the signal
Method in brief: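 HepG2 cells transiently transfected with multiple reporter transcription units driven by cis-regulatory elements; Sp1-responsive reporter mRNA measured 24 h after dosing by RT-PCR and capillary electrophoresis fluorescence, fitted bidirectionally against DMSO baseline.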

[7] = ATG_SREBP_CIS: Attagene CIS-FACTORIAL HepG2 Assay for human Sterol Regulatory Element Binding (SREBP) (AID 2282962); details: HepG2 Attagene cis-factorial SREBP reporter, mRNA; actives raise or lower the signal
Method in brief: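 Readout: fluorescent reporter-transcript peaks resolved by capillary electrophoresis after RT-PCR. Cells were human HepG2 carrying transfected cis-promoter reporter constructs, dosed for 24 h. Gain or loss of signal was fitted against DMSO controls.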

[8] = molecular target: Signal transducer and activator of transcription 3 (Homo sapiens) (UniProt P40763); experiment: ATG_STAT3_CIS: Attagene CIS-FACTORIAL HepG2 Assay for human Signal Transducer and Activator of Transcription 3 (STAT3) (AID 2282963); details: HepG2, Attagene cis-factorial STAT3 reporter transcription; actives raise or lower the signal
Method in brief: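 HepG2, MRTU-transfected, 24 h dosing. RNA → RT → PCR → FAM label → HpaI → CE. Bidirectional fit vs DMSO.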

[9] = ATG_TA_CIS: Attagene CIS-FACTORIAL HepG2 Assay for human TA Basal Promoter (AID 2282964); details: HepG2 Attagene CIS-factorial TA basal promoter reporter; actives raise or lower the signal
Method in brief: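 Multiplexed mRNA reporter assay, HepG2, 24 h. Reporter cDNA amplified, 6-FAM primer-extended, HpaI-cut, CE-sized; DMSO = negative control and baseline.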

[10] = ATG_TCF_b_cat_CIS: Attagene CIS-FACTORIAL HepG2 Assay for human T-Cell-Factor with beta-catenin (TCF/b-cat) (AID 2282965); details: HepG2 TCF/beta-catenin cis-reporter transcription, actives raise or lower the signal
Method in brief: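 In this cis-format system, transfected HepG2 cells report endogenous transcription factor activity. Readout after 24 h exposure is reporter transcript abundance from RT-PCR and capillary electrophoresis, analysed for gain or loss of signal versus DMSO.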

[11] = ATG_TAL_CIS: Attagene CIS-FACTORIAL HepG2 Assay for human TAL Basal Promoter (AID 2282966); details: HepG2 Attagene cis-factorial TAL promoter reporter; actives raise or lower the signal;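 also: background control endpoint measuring basal TAL promoter reporter mRNA not a specific factor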
Method in brief: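 Endogenous transcription-factor activity is sensed in HepG2 cells through transfected cis-promoter reporter constructs. After 24 h dosing, reporter transcripts are quantified by RT-PCR and capillary electrophoresis. Gain or loss of signal is fitted relative to DMSO.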

[12] = ATG_TGFb_CIS: Attagene CIS-FACTORIAL HepG2 Assay for human Transforming Growth Factor (TGF) (AID 2282967); details: HepG2 Attagene CIS TGFb reporter, mRNA transcription; actives raise or lower the signal
Method in brief: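 Transcript-level reporter readout: HepG2 transfectants, 24 h exposure, RNA to cDNA, reporter-specific PCR, fluorescent primer extension, capillary sizing against ROX standards. Gain- or loss-of-signal relative to DMSO.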

[13] = molecular target: X-box-binding protein 1 (Homo sapiens) (UniProt P17861); experiment: ATG_Xbp1_CIS: Attagene CIS-FACTORIAL HepG2 Assay for human X-box Binding Protein 1 (XBP1) (AID 2282972); details: HepG2 XBP1 cis-element reporter, Attagene multiplex; actives raise or lower the signal
Method in brief: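 Read-out: fluorescent reporter mRNA fragments resolved by capillary electrophoresis after RT-PCR. Human HepG2 liver cells carried transfected cis-promoter reporter units and were exposed to chemicals for 24 hours. Gain or loss of signal fitted relative to DMSO baseline.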

[14] = ATG_M_19_TRANS: Attagene TRANS-FACTORIAL HepG2 Assay for M19 Transcription Factor (Internal Marker) (AID 2282974; active = hit-call score of the fitted dose curve at least 0.9, where 1 is the maximum); details: HepG2 Attagene TRANS-FACTORIAL M19 internal marker reporter
Method in brief: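 HepG2 cells transiently transfected with multiple GAL4-UAS reporter transcription units were exposed to chemicals for 24 h. Reporter mRNA was read by RT-PCR, 6-FAM primer extension, HpaI digestion and capillary electrophoresis; gain of signal fitted relative to DMSO.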

[15] = ATG_GAL4_TRANS: Attagene TRANS-FACTORIAL HepG2 Assay for GAL4 (Internal Marker) (AID 2282976; active = hit-call score of the fitted dose curve at least 0.9, where 1 is the maximum); details: HepG2 Attagene TRANS GAL4 internal marker reporter
Method in brief: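 Fluorescence from capillary electrophoresis of labelled RT-PCR products quantifies reporter mRNA induction after 24 h dosing of HepG2 cells carrying transfected GAL4-UAS reporter transcription units. Vehicle DMSO serves as baseline.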

[16] = ATG_VDRE_CIS: Attagene CIS-FACTORIAL HepG2 Assay for human Vitamin D Receptor Element (VDRE) (AID 2282968); details: HepG2 VDRE cis-reporter transcription, actives raise or lower the signal
Method in brief: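 Steps: transfect HepG2 with multiple reporter transcription units; dose chemicals 24 h; isolate RNA; RT-PCR; label with 6-FAM primer extension; HpaI digest; capillary electrophoresis. Curves fitted both directions against DMSO.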

[17] = molecular target: Estrogen receptor (Homo sapiens) (UniProt P03372); experiment: ATG_ERa_TRANS: Attagene TRANS-FACTORIAL HepG2 Assay for human Estrogen Receptor alpha (ERa) (AID 2282970; active = hit-call score of the fitted dose curve at least 0.9, where 1 is the maximum); details: HepG2 Attagene TRANS ERa GAL4 reporter, mRNA
Method in brief: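 Transfected HepG2 cells carrying GAL4-UAS-driven reporter units were dosed for 24 hours. Total RNA was reverse-transcribed, reporter sequences PCR-amplified, FAM-labelled, HpaI-digested and resolved by capillary electrophoresis. Increases over DMSO control defined activity.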

[18] = molecular target: Nuclear receptor subfamily 1 group I member 3 (Homo sapiens) (UniProt Q14994); experiment: ATG_CAR_TRANS: Attagene TRANS-FACTORIAL HepG2 Assay for human Constitutive Androstane Receptor (CAR) (AID 2282969; active = hit-call score of the fitted dose curve at least 0.9, where 1 is the maximum;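 also: activators raise reporter mRNA above DMSO so AC50 marks induction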); details: HepG2 Attagene TRANS-FACTORIAL CAR reporter
Method in brief: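 Steps: transient transfection of HepG2 with multiple GAL4-UAS reporter units; 24 h compound incubation; RNA isolation, RT-PCR, 6-FAM primer extension, HpaI digest; capillary electrophoresis. Gain-of-signal relative to DMSO negative control.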

[19] = molecular target: Steroid hormone receptor ERR1 (Homo sapiens) (UniProt P11474); experiment: ATG_ERRa_TRANS: Attagene TRANS-FACTORIAL HepG2 Assay for human Estrogen-Related Receptor alpha (ERRa) (AID 2282971; active = hit-call score of the fitted dose curve at least 0.9, where 1 is the maximum); details: HepG2 Attagene TRANS reporter, ERRa transactivation
Method in brief: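 HepG2 cells were transiently transfected with multiple GAL4-UAS reporter units, then dosed with compound for 24 h. Total RNA was reverse-transcribed, reporter cDNA PCR-amplified and fluorescently labelled, and fragments resolved by capillary electrophoresis; induction was compared with DMSO.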

[20] = molecular target: Estrogen-related receptor gamma (Homo sapiens) (UniProt P62508); experiment: ATG_ERRg_TRANS: Attagene TRANS-FACTORIAL HepG2 Assay for human Estrogen-Related Receptor gamma (ERRg) (AID 2282977; active = hit-call score of the fitted dose curve at least 0.9, where 1 is the maximum;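 also: hits increase reporter signal over DMSO so potencies reflect activators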); details: HepG2 Attagene TRANS reporter, ERRg transactivation
Method in brief: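 Induction of reporter transcripts through a chimeric NR-Gal4 protein is quantified in transfected human HepG2 liver cells after 24 h chemical exposure, using RT-PCR with capillary electrophoresis detection and DMSO as baseline.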

Chain of Estrogen receptor (Homo sapiens) (P03372 whole entry, looked up, the tested form may be a part): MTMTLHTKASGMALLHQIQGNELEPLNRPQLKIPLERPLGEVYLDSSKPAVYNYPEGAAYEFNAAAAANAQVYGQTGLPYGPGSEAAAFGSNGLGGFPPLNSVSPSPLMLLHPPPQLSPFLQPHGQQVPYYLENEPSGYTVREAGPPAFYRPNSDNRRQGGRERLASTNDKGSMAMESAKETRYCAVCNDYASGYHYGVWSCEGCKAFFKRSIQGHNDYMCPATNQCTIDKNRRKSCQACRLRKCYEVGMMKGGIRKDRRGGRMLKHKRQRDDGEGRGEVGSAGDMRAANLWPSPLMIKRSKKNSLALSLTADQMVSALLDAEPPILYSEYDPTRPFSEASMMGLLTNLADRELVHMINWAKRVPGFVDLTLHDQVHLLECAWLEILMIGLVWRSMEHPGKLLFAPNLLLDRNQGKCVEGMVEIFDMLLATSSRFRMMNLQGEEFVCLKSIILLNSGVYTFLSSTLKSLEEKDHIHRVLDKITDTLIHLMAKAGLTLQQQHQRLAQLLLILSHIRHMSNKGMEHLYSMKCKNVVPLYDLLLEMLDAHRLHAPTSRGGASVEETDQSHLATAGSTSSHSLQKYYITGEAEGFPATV
Chain of Paired box protein Pax-6 (Homo sapiens) (P26367 whole entry, looked up): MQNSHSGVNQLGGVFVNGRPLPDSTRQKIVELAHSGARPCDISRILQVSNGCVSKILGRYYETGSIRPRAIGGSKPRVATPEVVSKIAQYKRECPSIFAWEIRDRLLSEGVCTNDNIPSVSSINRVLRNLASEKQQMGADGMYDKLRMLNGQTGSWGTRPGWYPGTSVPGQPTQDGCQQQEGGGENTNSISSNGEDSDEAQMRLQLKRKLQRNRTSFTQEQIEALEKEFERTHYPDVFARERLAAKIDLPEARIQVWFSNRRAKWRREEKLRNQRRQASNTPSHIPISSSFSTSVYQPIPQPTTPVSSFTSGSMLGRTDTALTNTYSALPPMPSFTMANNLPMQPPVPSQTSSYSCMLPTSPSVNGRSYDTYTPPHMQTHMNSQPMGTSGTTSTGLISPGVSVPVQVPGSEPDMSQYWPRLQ
Chain of X-box-binding protein 1 (Homo sapiens) (P17861 whole entry, looked up, the tested form may be a part): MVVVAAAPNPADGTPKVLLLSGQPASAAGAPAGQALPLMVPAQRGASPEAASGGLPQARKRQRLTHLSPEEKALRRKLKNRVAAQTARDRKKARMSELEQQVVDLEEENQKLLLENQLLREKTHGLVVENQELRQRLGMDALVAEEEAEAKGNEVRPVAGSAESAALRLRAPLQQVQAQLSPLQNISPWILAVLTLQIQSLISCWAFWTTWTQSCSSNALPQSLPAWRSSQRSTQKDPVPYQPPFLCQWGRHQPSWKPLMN
Chain of Transcription factor Sp1 (Homo sapiens) (P08047 whole entry, looked up): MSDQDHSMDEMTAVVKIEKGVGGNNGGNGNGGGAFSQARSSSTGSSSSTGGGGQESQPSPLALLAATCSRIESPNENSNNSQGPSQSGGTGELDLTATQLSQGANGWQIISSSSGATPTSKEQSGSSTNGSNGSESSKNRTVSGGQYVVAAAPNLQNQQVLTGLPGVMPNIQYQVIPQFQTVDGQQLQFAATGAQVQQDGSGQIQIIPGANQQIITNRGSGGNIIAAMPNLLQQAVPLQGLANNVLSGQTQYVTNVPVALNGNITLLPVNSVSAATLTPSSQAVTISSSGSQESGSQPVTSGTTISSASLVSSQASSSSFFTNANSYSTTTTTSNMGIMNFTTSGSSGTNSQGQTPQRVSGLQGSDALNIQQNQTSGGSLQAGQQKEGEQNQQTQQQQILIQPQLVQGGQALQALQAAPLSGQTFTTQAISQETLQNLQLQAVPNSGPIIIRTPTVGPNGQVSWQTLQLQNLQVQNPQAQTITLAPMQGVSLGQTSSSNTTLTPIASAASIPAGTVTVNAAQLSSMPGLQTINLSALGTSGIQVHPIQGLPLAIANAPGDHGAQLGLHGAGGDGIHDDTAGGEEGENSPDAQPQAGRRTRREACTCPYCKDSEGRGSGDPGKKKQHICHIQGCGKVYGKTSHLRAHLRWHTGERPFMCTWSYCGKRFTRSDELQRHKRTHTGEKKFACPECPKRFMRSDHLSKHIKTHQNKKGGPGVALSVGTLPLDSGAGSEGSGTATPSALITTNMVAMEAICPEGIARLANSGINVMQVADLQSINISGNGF
Chain of Signal transducer and activator of transcription 3 (Homo sapiens) (P40763 whole entry, looked up): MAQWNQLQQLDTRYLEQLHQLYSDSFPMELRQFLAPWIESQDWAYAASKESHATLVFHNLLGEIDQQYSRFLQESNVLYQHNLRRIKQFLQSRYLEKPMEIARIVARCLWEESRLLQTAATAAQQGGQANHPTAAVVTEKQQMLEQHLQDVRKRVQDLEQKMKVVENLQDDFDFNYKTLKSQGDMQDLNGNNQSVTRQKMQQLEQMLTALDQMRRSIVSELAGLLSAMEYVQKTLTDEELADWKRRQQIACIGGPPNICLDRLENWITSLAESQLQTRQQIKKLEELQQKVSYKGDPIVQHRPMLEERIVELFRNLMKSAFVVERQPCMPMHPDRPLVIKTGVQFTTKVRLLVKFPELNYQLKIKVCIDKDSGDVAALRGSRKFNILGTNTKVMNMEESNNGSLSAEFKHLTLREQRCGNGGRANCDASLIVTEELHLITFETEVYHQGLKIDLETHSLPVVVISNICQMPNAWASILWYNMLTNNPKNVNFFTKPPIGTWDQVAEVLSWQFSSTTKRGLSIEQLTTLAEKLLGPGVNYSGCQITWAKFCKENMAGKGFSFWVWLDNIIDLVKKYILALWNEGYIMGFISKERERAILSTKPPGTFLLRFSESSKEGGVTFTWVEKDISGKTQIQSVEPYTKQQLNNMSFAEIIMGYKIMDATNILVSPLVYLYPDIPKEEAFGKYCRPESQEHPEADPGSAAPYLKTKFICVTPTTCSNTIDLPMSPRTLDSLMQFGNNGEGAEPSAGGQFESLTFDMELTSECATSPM
Chain of Estrogen-related receptor gamma (Homo sapiens) (P62508 whole entry, looked up, the tested form may be a part): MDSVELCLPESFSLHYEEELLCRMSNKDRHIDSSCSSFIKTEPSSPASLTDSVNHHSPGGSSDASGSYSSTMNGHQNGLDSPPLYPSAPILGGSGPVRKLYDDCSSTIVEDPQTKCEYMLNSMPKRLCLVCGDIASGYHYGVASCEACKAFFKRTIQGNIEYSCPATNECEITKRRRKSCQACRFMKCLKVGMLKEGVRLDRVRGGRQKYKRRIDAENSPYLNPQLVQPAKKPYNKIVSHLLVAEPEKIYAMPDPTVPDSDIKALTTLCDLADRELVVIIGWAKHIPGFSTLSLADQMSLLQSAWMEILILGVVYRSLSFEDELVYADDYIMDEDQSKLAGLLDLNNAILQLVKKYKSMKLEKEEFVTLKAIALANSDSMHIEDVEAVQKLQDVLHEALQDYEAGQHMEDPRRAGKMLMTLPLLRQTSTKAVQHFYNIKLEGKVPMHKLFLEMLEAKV
Chain of Steroid hormone receptor ERR1 (Homo sapiens) (P11474 whole entry, looked up, the tested form may be a part): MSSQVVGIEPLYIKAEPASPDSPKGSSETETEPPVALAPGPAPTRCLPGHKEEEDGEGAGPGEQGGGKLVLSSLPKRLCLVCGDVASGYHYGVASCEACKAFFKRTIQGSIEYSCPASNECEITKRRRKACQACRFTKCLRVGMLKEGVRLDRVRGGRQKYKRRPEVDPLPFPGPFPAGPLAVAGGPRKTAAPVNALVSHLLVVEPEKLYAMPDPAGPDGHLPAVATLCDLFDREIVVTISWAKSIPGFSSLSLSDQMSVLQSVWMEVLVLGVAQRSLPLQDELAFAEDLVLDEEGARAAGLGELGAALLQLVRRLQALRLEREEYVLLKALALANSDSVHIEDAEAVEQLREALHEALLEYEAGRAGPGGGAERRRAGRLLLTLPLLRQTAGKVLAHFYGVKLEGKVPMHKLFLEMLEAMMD
Chain of Nuclear receptor subfamily 1 group I member 3 (Homo sapiens) (Q14994 whole entry, looked up, the tested form may be a part): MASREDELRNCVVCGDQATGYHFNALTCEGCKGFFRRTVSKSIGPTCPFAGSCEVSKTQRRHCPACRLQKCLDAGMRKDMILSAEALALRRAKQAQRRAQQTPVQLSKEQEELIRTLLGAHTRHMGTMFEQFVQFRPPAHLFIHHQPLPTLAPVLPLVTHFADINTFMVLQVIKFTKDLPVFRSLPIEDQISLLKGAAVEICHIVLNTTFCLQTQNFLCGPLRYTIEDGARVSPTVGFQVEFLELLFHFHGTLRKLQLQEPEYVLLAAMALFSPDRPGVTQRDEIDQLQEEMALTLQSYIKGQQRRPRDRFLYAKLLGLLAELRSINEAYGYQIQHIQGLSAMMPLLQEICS

c1c[nH]cn1
outcome [1]: inactive
AC50 [2]: 63.8 µM (active)
outcome [3]: inactive
outcome [4]: inactive
outcome [5]: inactive
outcome [6]: inactive
outcome [7]: inactive
outcome [8]: inactive
outcome [9]: inactive
outcome [10]: inactive
outcome [11]: inactive
outcome [12]: inactive
outcome [13]: inactive
outcome [14]: inactive
outcome [15]: inactive

O=[N+]([O-])c1ccc(CO)cc1
outcome [1]: inactive
AC50 [2]: 5.54 µM (active)
outcome [3]: inactive
outcome [4]: inactive
outcome [5]: inactive
outcome [6]: inactive
outcome [7]: inactive
outcome [8]: inactive
outcome [9]: inactive
outcome [10]: inactive
outcome [11]: inactive
outcome [16]: inactive
outcome [17]: inactive
outcome [13]: inactive
outcome [15]: inactive

Cc1ccc(OC(=O)CC(C)C)cc1
outcome [1]: inactive
outcome [2]: inactive
outcome [3]: inactive
outcome [4]: inactive
outcome [5]: inactive
outcome [6]: inactive
outcome [7]: inactive
outcome [8]: inactive
outcome [9]: inactive
outcome [10]: inactive
outcome [11]: inactive
outcome [12]: inactive
outcome [18]: inactive
outcome [17]: inactive
outcome [13]: inactive
outcome [15]: inactive

FC(F)=C(F)OC(F)(F)C(F)(F)C(F)(F)F
outcome [1]: inactive
outcome [2]: inactive
outcome [3]: inactive
outcome [4]: inactive
outcome [5]: inactive
outcome [6]: inactive
outcome [7]: inactive
outcome [8]: inactive
outcome [9]: inactive
outcome [10]: inactive
outcome [11]: inactive
outcome [12]: inactive
outcome [16]: inactive
outcome [13]: inactive
outcome [14]: inactive
outcome [15]: inactive

OC1CCCCCCCCCCC1
outcome [1]: inactive
AC50 [2]: 4.47 µM (active)
outcome [3]: inactive
outcome [4]: inactive
outcome [5]: inactive
outcome [6]: inactive
outcome [7]: inactive
outcome [8]: inactive
outcome [9]: inactive
outcome [10]: inactive
outcome [11]: inactive
outcome [12]: inactive
AC50 [17]: 10.6 µM (active)
outcome [13]: inactive

CCCCCCC(O)CO (configuration not stated)
outcome [1]: inactive
outcome [2]: inactive
outcome [3]: inactive
outcome [4]: inactive
outcome [5]: inactive
outcome [6]: inactive
outcome [7]: inactive
outcome [8]: inactive
outcome [9]: inactive
outcome [10]: inactive
outcome [11]: inactive
outcome [12]: inactive
outcome [13]: inactive

CN(C)CCCN(C)C
outcome [1]: inactive
outcome [2]: inactive
outcome [3]: inactive
outcome [4]: inactive
outcome [5]: inactive
outcome [6]: inactive
outcome [7]: inactive
outcome [8]: inactive
outcome [9]: inactive
outcome [10]: inactive
outcome [11]: inactive
outcome [12]: inactive
outcome [17]: inactive
outcome [13]: inactive
outcome [14]: inactive
outcome [15]: inactive

c1ccc2c(c1)ccc1ncccc12
outcome [1]: inactive
AC50 [2]: 25.3 µM (active)
outcome [3]: inactive
outcome [4]: inactive
outcome [5]: inactive
outcome [6]: inactive
outcome [7]: inactive
outcome [8]: inactive
outcome [9]: inactive
outcome [10]: inactive
outcome [11]: inactive
outcome [12]: inactive
outcome [17]: inactive
outcome [19]: inactive
outcome [13]: inactive
outcome [14]: inactive
outcome [15]: inactive
outcome [20]: inactive

O=C(C=Cc1ccccc1)OCc1ccccc1
outcome [1]: inactive
AC50 [2]: 13.2 µM (active)
outcome [3]: inactive
outcome [4]: inactive
outcome [5]: inactive
outcome [6]: inactive
outcome [7]: inactive
outcome [8]: inactive
outcome [9]: inactive
outcome [10]: inactive
outcome [11]: inactive
outcome [12]: inactive
outcome [17]: inactive
outcome [13]: inactive

Source: PubChem BioAssay (EPA / NIEHS)
